# About 7,900 targets were measured; listed, in parts, are those with a hit and a random draw of the rest. About 0.6% of all pairs of compound and target were hits. A number with no mark means an inactive call.
# What was measured:
# Assay in all cases: log2 fold change, soluble protein after heating vs DMSO (PISA); higher = thermal stabilisation; K562 cells, 10 uM, 30 min; active = over 0.2 and 3.5 SD of the protein, either way, in both replicates (recomputed)
# saracatinib = compound: CN1CCN(CCOc2cc(OC3CCOCC3)c3c(Nc4c(Cl)ccc5c4OCO5)ncnc3c2)CC1 [saracatinib]
# How it was run: (§1)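 K562 cells (2×10^6 cells/mL) were treated with 10 μM compound for 30 min, and aliquots were heated for 3 min over 48°C-58°C. Pooled aliquots were extracted in PBS with 0.5% NP-40 at 4°C, and the supernatant after 21,000xg for 90 min was measured by TMTpro 16plex LC-MS/MS with channel sums equalised. Reported thermal stability, relative to control samples and from duplicates, is a log2 fold change.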
# sotrastaurin = compound: CN1CCN(c2nc(C3=C(c4c[nH]c5ccccc45)C(=O)NC3=O)c3ccccc3n2)CC1 [sotrastaurin]
# How it was run: as §1
# alvocidib = compound: CN1CC[C@H](c2c(O)cc(O)c3c(=O)cc(-c4ccccc4Cl)oc23)[C@H](O)C1 [alvocidib]
# How it was run: as §1
# Tubastatin A = compound: CN1CCc2c(c3ccccc3n2Cc2ccc(C(=O)NO)cc2)C1 [Tubastatin A]
# How it was run: as §1
# [1] = compound: CNC(=O)C1=CC=CC=C1NC2=NC(=NC=C2Cl)NC3=C(C=C(C=C3)N4CCOCC4)OC
# How it was run: as §1
# defactinib = compound: CNC(=O)c1ccc(Nc2ncc(C(F)(F)F)c(NCc3nccnc3N(C)S(C)(=O)=O)n2)cc1 [defactinib]
# How it was run: as §1
# [2] = compound: CNc1nc(-c2ccc3c(N)n[nH]c3c2)cc(N2C[C@@H](C(=O)NC3CCCCC3)CC[C@H]2C)n1
# How it was run: as §1
# [3] = compound: COC(=O)[C@H](CCSC)NC(=O)C1=C(C=C(C=C1)NC[C@H](CS)N)C2=CC=CC=C2
# How it was run: as §1
# [4] = compound: COC1=CC=C(C=C1)CN2C=CC3=C2C=C(C=C3)C(=O)NO
# How it was run: as §1
# filanesib = compound: CON(C)C(=O)N1N=C(c2cc(F)ccc2F)S[C@@]1(CCCN)c1ccccc1 [filanesib]
# How it was run: as §1
# zotarolimus = compound: CO[C@H]1C[C@@H]2CC[C@@H](C)[C@@](O)(O2)C(=O)C(=O)N2CCCC[C@H]2C(=O)O[C@H]([C@H](C)C[C@@H]2CC[C@H](n3cnnn3)[C@H](OC)C2)CC(=O)[C@H](C)/C=C(\C)[C@@H](O)[C@@H](OC)C(=O)[C@H](C)C[C@H](C)/C=C/C=C/C=C/1C [zotarolimus]
# How it was run: as §1
# idasanutlin = compound: COc1cc(C(=O)O)ccc1NC(=O)[C@@H]1N[C@@H](CC(C)(C)C)[C@](C#N)(c2ccc(Cl)cc2F)[C@H]1c1cccc(Cl)c1F [idasanutlin]
# How it was run: as §1
# alisertib = compound: COc1cc(Nc2ncc3c(n2)-c2ccc(Cl)cc2C(c2c(F)cccc2OC)=NC3)ccc1C(=O)O [alisertib]
# How it was run: as §1
# [5] = compound: COc1cc2nc(-c3cc(F)ccc3O)nc(N[C@@H]3CNC[C@H]3C(C)(C)O)c2cc1OC
# How it was run: as §1
# gefitinib = compound: COc1cc2ncnc(Nc3ccc(F)c(Cl)c3)c2cc1OCCCN1CCOCC1 [gefitinib]
# How it was run: as §1
# [6] = compound: COc1cccc2cc(-c3nc([C@H]4CC[C@H](C(=O)O)CC4)n4ncnc(N)c34)[nH]c12
# How it was run: as §1
# lapatinib = compound: CS(=O)(=O)CCNCc1ccc(-c2ccc3ncnc(Nc4ccc(OCc5cccc(F)c5)c(Cl)c4)c3c2)o1 [lapatinib]
# How it was run: as §1
# pictilisib = compound: CS(=O)(=O)N1CCN(Cc2cc3nc(-c4cccc5[nH]ncc45)nc(N4CCOCC4)c3s2)CC1 [pictilisib]
# How it was run: as §1
# rucaparib = compound: CNCc1ccc(-c2[nH]c3cc(F)cc4c3c2CCNC4=O)cc1 [rucaparib]
# How it was run: as §1
# encorafenib = compound: COC(=O)N[C@@H](C)CNc1nccc(-c2cn(C(C)C)nc2-c2cc(Cl)cc(NS(C)(=O)=O)c2F)n1 [encorafenib]
# How it was run: as §1
# Sequence of UniProt Q01082 (Q01082 whole entry, looked up): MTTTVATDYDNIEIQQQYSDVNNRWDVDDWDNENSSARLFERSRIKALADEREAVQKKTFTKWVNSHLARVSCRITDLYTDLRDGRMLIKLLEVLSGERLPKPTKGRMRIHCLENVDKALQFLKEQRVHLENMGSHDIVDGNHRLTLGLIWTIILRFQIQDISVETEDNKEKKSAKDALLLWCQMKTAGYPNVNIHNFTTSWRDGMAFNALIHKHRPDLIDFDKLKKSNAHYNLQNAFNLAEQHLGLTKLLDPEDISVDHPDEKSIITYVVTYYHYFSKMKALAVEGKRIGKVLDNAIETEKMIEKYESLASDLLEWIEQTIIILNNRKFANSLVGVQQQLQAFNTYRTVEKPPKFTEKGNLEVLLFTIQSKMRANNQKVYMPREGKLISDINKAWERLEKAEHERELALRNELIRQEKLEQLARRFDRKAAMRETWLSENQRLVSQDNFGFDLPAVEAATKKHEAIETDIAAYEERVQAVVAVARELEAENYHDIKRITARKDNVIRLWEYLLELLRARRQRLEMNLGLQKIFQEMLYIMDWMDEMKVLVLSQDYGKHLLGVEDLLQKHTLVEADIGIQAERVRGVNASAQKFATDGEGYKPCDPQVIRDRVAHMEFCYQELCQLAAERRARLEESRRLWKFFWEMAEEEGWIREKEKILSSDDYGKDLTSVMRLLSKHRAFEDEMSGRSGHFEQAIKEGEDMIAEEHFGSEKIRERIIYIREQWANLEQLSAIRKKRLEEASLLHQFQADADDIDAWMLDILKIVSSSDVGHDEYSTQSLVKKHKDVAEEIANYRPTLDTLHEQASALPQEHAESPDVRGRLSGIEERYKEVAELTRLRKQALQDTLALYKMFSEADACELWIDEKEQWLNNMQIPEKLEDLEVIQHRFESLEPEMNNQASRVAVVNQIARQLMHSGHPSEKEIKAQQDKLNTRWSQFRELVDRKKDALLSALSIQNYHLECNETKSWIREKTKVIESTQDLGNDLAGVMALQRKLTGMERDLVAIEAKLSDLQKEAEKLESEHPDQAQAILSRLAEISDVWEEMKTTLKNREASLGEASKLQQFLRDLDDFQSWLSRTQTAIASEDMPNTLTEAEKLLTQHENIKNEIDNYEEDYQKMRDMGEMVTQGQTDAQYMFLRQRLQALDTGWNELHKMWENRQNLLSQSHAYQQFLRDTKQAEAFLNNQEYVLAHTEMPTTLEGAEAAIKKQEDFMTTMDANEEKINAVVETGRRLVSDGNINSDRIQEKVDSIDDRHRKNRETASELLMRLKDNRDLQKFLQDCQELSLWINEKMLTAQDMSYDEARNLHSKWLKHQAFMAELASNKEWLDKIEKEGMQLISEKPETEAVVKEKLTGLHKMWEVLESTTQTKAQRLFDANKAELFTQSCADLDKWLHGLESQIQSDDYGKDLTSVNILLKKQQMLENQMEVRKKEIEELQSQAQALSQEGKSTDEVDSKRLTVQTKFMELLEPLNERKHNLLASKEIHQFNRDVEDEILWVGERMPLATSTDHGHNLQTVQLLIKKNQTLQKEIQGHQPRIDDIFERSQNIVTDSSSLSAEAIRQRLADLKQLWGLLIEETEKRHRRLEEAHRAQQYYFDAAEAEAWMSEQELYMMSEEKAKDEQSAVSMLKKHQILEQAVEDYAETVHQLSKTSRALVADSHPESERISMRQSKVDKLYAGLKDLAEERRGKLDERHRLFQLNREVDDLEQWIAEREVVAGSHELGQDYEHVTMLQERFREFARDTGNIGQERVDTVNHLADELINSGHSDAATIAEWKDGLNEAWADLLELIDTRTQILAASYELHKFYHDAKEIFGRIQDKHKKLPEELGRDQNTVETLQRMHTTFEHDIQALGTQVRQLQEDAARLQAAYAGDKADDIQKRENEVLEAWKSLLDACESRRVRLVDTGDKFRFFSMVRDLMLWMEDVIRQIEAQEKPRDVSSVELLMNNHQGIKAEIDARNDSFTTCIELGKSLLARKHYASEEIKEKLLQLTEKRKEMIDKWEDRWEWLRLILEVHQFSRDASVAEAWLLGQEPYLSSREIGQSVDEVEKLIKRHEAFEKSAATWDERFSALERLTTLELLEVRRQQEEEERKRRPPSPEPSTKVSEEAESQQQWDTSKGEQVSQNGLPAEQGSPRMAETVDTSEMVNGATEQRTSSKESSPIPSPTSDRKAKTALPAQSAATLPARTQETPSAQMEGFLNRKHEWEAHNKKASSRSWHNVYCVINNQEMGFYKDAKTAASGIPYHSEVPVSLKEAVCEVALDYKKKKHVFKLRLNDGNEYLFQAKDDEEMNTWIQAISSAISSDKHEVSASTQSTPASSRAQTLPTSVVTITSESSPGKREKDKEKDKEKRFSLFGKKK
# Sequence of UniProt Q99523 (Q99523 whole entry, looked up): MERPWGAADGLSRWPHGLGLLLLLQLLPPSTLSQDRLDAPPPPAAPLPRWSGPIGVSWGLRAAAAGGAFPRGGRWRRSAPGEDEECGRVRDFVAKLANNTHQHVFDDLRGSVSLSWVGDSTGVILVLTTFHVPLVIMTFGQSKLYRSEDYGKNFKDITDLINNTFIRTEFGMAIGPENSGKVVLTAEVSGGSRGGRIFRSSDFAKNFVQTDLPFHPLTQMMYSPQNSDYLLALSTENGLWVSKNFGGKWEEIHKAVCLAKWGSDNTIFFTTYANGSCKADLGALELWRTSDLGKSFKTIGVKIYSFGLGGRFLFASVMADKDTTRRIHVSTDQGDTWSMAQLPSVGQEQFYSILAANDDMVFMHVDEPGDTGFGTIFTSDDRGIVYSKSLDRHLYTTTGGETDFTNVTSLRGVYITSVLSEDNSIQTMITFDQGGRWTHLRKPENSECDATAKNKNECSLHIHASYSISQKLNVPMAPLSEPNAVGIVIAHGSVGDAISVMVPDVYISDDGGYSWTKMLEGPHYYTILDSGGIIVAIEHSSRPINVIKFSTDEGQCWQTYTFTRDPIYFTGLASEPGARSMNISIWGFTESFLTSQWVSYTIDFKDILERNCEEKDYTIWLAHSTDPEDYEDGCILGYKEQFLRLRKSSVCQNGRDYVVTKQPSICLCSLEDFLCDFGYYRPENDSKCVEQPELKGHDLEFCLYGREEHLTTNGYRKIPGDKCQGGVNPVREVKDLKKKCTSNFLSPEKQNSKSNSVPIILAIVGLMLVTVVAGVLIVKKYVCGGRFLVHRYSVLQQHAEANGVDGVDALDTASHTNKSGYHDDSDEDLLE
# Sequence of UniProt P63165 (P63165 whole entry, looked up): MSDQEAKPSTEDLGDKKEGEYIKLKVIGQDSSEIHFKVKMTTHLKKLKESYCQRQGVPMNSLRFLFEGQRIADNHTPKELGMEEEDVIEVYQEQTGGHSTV
# Sequence of UniProt Q8NEW0 (Q8NEW0 whole entry, looked up): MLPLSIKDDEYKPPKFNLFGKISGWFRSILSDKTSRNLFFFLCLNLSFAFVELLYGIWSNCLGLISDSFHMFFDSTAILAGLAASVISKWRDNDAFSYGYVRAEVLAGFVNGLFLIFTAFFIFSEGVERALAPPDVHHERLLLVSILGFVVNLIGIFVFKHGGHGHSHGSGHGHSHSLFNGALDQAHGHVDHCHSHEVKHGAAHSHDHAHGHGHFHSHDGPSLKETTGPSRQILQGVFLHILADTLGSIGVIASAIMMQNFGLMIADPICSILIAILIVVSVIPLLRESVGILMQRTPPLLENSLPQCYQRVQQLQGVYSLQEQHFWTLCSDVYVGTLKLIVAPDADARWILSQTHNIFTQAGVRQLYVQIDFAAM
# Sequence of UniProt Q9NRS6 (Q9NRS6 whole entry, looked up): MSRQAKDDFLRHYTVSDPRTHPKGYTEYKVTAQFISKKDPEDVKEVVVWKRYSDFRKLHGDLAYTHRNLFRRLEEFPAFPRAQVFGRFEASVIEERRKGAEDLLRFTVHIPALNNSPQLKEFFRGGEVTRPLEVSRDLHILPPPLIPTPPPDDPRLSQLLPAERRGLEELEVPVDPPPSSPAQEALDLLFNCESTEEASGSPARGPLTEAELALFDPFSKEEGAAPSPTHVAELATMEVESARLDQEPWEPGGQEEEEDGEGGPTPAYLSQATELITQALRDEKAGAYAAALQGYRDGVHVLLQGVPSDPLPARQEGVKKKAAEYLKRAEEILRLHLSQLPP
# Sequence of UniProt Q8N357 (Q8N357 whole entry, looked up): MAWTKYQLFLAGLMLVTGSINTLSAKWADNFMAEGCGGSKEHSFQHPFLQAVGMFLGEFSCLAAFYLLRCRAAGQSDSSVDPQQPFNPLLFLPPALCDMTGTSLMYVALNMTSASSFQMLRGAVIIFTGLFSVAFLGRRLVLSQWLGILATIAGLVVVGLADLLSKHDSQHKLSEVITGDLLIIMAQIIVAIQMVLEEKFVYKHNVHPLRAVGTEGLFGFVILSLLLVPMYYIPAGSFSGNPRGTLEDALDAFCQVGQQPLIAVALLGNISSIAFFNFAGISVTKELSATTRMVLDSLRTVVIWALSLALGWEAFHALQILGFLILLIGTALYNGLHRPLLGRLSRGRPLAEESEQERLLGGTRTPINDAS
# Sequence of UniProt Q9Y5J6 (Q9Y5J6 whole entry, looked up): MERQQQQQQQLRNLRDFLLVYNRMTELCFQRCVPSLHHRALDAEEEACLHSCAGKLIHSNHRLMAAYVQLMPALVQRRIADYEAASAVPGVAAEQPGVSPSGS
# Sequence of UniProt P78383 (P78383 whole entry, looked up): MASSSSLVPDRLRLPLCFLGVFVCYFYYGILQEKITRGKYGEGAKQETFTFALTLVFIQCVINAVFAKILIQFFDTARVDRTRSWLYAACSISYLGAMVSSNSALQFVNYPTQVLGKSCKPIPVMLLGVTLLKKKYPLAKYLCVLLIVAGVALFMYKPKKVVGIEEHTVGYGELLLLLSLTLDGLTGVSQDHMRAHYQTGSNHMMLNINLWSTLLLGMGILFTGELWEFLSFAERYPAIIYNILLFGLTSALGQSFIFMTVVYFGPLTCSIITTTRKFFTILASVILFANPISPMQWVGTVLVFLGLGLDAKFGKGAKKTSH
# Sequence of UniProt Q9H4I9 (Q9H4I9 whole entry, looked up): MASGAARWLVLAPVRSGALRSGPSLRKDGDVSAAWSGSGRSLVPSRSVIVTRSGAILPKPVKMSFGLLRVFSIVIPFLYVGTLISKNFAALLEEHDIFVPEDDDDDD
Target,log2 fold change (saracatinib),log2 fold change (sotrastaurin),log2 fold change (alvocidib),log2 fold change (Tubastatin A),log2 fold change [1],log2 fold change (defactinib),log2 fold change [2],log2 fold change [3],log2 fold change [4],log2 fold change (filanesib),log2 fold change (zotarolimus),log2 fold change (idasanutlin),log2 fold change (alisertib),log2 fold change [5],log2 fold change (gefitinib),log2 fold change [6],log2 fold change (lapatinib),log2 fold change (pictilisib),log2 fold change (rucaparib),log2 fold change (encorafenib)
STARD3 (UniProt Q14849),-0.043,-0.028,0.035,0.013,-0.02,-0.035,0.028,-0.014,0,-0.147,-0.004,0.109,0.018,0.038,0.075,0.035,0.043,-0.047,–,–
SMDT1 (UniProt Q9H4I9),0.092,-0.077,-0.005,0.035,–,0.014,-0.064,0.003,-0.053,-0.39 (active),-0.014,-0.087,-0.058,–,–,0.014,–,0.095,0.057,0.011
TBC1D5 isoform 2 (UniProt Q92609),-0.033,-0.169,-0.077,-0.036,-0.013,-0.088,-0.159,-0.055,0.048,-0.01,0.048,-0.052,-0.021,0.006,-0.031,0.003,-0.062,-0.091,0.015,0.119
STK38L (UniProt Q9Y2H1),0.103,0.035,-0.087,-0.067,0.002,-0.048,0.024,-0.073,-0.007,-0.009,0.036,-0.095,0.037,–,0.029,-0.064,–,0.05,-0.052,0.004
SLC30A7 (UniProt Q8NEW0),0.077,0.101,-0.105,-0.107,0.016,-0.051,-0.026,0.029,-0.105,-0.086,-0.025,-0.121,-0.019,0.088,0.017,0.184,-0.013,0.028,0.02,0.059
SRP68 (UniProt Q9UHB9),-0.033,-0.179,0.044,0.085,-0.002,-0.019,0.049,-0.073,0.024,0.066,0.043,-0.036,-0.029,0.016,0.008,-0.126,-0.011,-0.054,0.152,0.14
TIMM10B (UniProt Q9Y5J6),-0.046,0.074,-0.022,0.109,0.484 (active),-0.074,-0.106,-0.117,–,-0.068,0.023,0.009,-0.205,0.048,0.022,0.143,-0.248,-0.126,0.017,-0.022
SLC35B1 isoform 2 (UniProt P78383),0.036,-0.03,0.031,0.037,-0.003,0.026,0.011,-0.127,-0.106,-0.037,-0.005,–,-0.232,–,-0.022,0.129,–,–,-0.051,0.132
SLC35F6 (UniProt Q8N357),0.182,-0.071,-0.002,-0.05,-0.025,-0.043,-0.247,0.007,–,-0.001,0.016,0.02,-0.052,0.033,0,0.037,-0.076,–,-0.004,-0.042
SPTBN1 (UniProt Q01082),-0.019,-0.224 (active),-0.03,0.042,0.048,-0.125,-0.047,-0.057,-0.037,0.102,0.045,0.053,-0.073,0.02,0.084,-0.076,0.031,0.007,0.084,0.064
TATDN2 (UniProt Q93075),-0.017,0.111,-0.136,-0.094,-0.002,0,0,-0.031,-0.011,0.002,0.006,0.012,–,-0.015,-0.037,–,0.021,-0.016,-0.175,0.099
SUPT5H (UniProt O00267),-0.01,-0.021,-0.075,0.007,-0.004,-0.126,0.039,-0.017,0.02,-0.005,0.042,-0.062,-0.003,0.058,0.028,0.027,-0.006,0.05,-0.062,0.076
SORT1 (UniProt Q99523),0.038,0.017,0.012,-0.011,0.017,-0.033,-0.027,0.014,0.058,-0.066,0.002,0.008,-0.016,-0.032,0.028,0.056,0.022,0.003,0,-0.017
SUMO1 (UniProt P63165),-0.112,0.011,0.12,-0.073,0.022,-0.067,-0.09,0.028,-0.363,0.102,-0.183,-0.099,-0.052,-0.507 (active),0.004,0.055,0.549 (active),0.006,0.056,-0.029
SNX15 (UniProt Q9NRS6),-0.039,-0.048,0.133,0.045,–,-0.177,-0.043,0.025,-0.166,0.151,-0.034,0.108,-0.027,0.019,0.126,0.032,-0.139,0.018,-0.063,0.098
STARD7 (UniProt Q9NQZ5),-0.021,0.041,-0.122,-0.005,-0.012,-0.047,-0.014,-0.043,0.006,-0.094,0.006,-0.063,0.027,-0.171,-0.035,0.031,0.003,0.01,-0.009,0.03
SRCAP (UniProt Q6ZRS2),0.032,-0.045,-0.279,-0.486 (active),-0.069,-0.004,-0.028,-0.015,-0.083,0.097,-0.02,–,-0.091,-0.067,0.198,0.062,0.049,0.015,-0.058,0.009

# From the supplement of paper PMC10849652
